From PubChem BioAssay
APP 5UTR inh: APP translation inhibition; actives 0.82% (n = 190,000); AID 1285; inhibition, % at 2 µM; SH-SY5Y APP 5'UTR-luciferase reporter, luminescence;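 active = inhibition above a set limit, derived from the sample mean plus 3 SD, cut at about 45% in these data; inconclusive = one replicate passes the limit while the other fails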
aSyn UTR inh: MLPCN primary screen, SNCA 5' untranslated region. alpha-synuclein 5'UTR reporter, inhibitor activity. inhibition, % (tested at 7.5 µM). actives 0.82% (n = 300,000); in the data active = inhibition above about 60%; inconclusive = no clear call, values can overlap the other calls;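 also: H4 neuroglioblastoma cells stably carrying SNCA 5'UTR luciferase fusion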
KLF5 inhibitor: kruppel-like factor 5 inhibition | AID 1700 | inhibition, % at 5 µM | DLD-1 KLF5 promoter-luciferase reporter, luminescence | actives 0.23% (n = 290,000);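 active = inhibition above a per-plate limit of that plate's mean compound inhibition plus 3 SD, cut at about 60% in these data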;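 also: higher means less KLF5 promoter-driven luciferase light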
IEC-6 cytotox: counter-screen for KLF5 inhibitors: cytotoxicity in IEC-6 cells; actives 0.78% (n = 290,000); inhibition, % at 5 µM; AID 1825; IEC-6 cytotoxicity, luminescence viability; in the data active = inhibition above about 22%
BaF3 parental: parental Ba/F3 viability inhibition as JAK2V617F counter-screen | CellTiter-Glo ATP luminescence | inhibition, % at 5.6 µM | actives 1.1% (n = 220,000) | AID 1486;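 active = inhibition above a per-campaign cutoff, the mean inhibition of all tested compounds plus 3 SD, cut at about 27% in these data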
Ba/F3 V617F tox: lowers viability of Ba/F3 cells expressing EpoR and JAK2V617F; ATP luminescence; inhibition, % at 5.6 µM; actives 1.1% (n = 220,000); AID 1446;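 active = inhibition above the campaign mean plus 3 SD over all tested compounds, cut at about 24% in these data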;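 also: cytokine-independent growth of Ba/F3 cells driven by EpoR plus mutant JAK2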
Hits are given with their value; n = inactive; u = inconclusive; x = no result given. Shown are actives, neighbours in structure and some others; about 2.2% of the full set was active somewhere.

SMILES | APP 5UTR inh | aSyn UTR inh | KLF5 inhibitor | IEC-6 cytotox | BaF3 parental | Ba/F3 V617F tox
OCCN1CCN(C(c2cccs2)c2ccc3cccnc3c2O)CC1 (stereo not given) | n | x | 83 | 50 | 86 | 100
O=S(Cc1ccc(Br)cc1)Cc1nnc(SCc2ccc(Br)cc2)n1-c1ccccc1 (stereo not given) | n | n | n | n | 34 | n
CSc1cccc(-n2cc(-c3ccc4c(c3)OCO4)[nH]c2=O)c1 | n | n | n | n | 29 | n
Cc1cccc(NC(=O)c2ccccc2O)c1C | n | n | n | n | n | n
Cc1cc(COc2ccccc2)oc1C(=O)O | x | n | n | n | x | x
COc1cc(CNCCO)ccc1OCCc1ccccc1 | x | n | n | n | x | x
CCn1c2ccccc2c2nnc(SCC(=O)Nc3c(C)n(C)n(-c4ccccc4)c3=O)nc21 | n | n | n | n | n | n
Cc1ccccc1C(=O)N1CCN(c2ccc(NC(=O)c3ccc4c(c3)OCO4)cc2)CC1 | n | u | n | 36 | 67 | 67
COc1ccc(-n2nc3c(c2NC(=O)C(C)Oc2ccccc2)CS(=O)(=O)C3)cc1 (stereo not given) | x | n | n | n | x | x
Clc1ccc(-c2c[n+](Cc3ccc(Br)cc3)c3n2CCCCC3)cc1 | x | n | n | n | 69 | 62
O=C1c2cccc3c([N+](=O)[O-])ccc(c23)C(=O)N1c1ccccn1 | 81 | n | n | n | n | n
COc1ccc(CN2CCN(Cc3ccc(C(F)(F)F)cc3)CC2)cc1 | x | n | n | n | x | x
CCOc1ccc(S(=O)(=O)N2CCCC(C(=O)N3CCN(CC)CC3)C2)cc1Cl (stereo not given) | x | n | n | n | x | x
Cc1ccc(/C=N/NC(=O)c2csc3c2CCCC3)cc1 | 90 | n | n | n | n | n
CC(=O)Oc1ccccc1/C=C/c1nc2ccccc2c(=O)o1 | x | 66 | n | n | x | x
Cc1ccc(S(=O)(=O)NC2CC2)cc1[N+](=O)[O-] | x | n | n | n | x | x
COc1ccc(-c2nc(NC(=O)c3n[nH]c(=O)c4ccccc34)sc2C)cc1 | n | n | n | 22 | n | n
CC(=O)Oc1ccc(C2C3=C(CC(C)(C)CC3=O)Nc3cc4c(cc32)OCCO4)cc1 (stereo not given) | n | n | n | n | n | n
Cc1ccc(C(=O)NCCc2ccccc2)cc1 | x | 71.1 | n | n | x | x
COc1cc2c(C(=O)N3CCN(c4cccc(Cl)c4)CC3)cn(C)c(=O)c2cc1OC | n | n | n | n | n | n
COc1ccc(C)cc1NC(=O)c1nnn(Cc2cccc(C(F)(F)F)c2)c1N | n | u | n | n | 37 | 24
Cn1c2ccc(Br)cc2c2nnc(SCC(=O)O)nc21 | x | 62 | n | n | x | x
Cc1ccc(S(=O)(=O)N(C)C)cc1NC(=O)C1CCCCC1 | x | n | n | n | n | n
COC(=O)c1nn(-c2ccc(-c3ccccc3)cc2)cc1O | n | 67 | n | n | n | n
CCC1(C)N=C(N)Nc2nc3cc(C)c(C)cc3n21 (stereo not given) | x | n | n | n | 84.9 | 73.1
SMILES | APP 5UTR inh | aSyn UTR inh | KLF5 inhibitor | IEC-6 cytotox | BaF3 parental | Ba/F3 V617F tox
COC(=O)CCn1nnc(-c2ccc(C(C)C)cc2)n1 | 76.7 | 119.1 | n | n | n | n
CCO[C@@H]1OC(C(=O)NCc2nc3ccccc3[nH]2)=C[C@H](C(C)(C)C)[C@H]1CCCO | x | 85.2 | x | x | x | x
O=C(NC1CCCC1)c1ccc(COc2ccccc2Br)o1 | x | n | n | n | x | x
O=C(Nc1cc(S(=O)(=O)N2CCCCC2)ccc1O)c1ccccc1NS(=O)(=O)c1ccc(F)cc1 | n | n | n | n | n | n
COc1ccccc1OCC(=O)NCCS(=O)(=O)N1CCN(c2ccc(F)cc2)CC1 | x | n | n | n | x | x
N#C/C(=C\c1ccc([N+](=O)[O-])o1)c1nc2ccccc2[nH]1 | 96.7 | n | n | n | n | n
S=C(Nc1ccc(Cl)cc1)N1CCCCC1 | n | n | n | n | n | n
CSCCC(NS(=O)(=O)c1ccccc1F)C(=O)NCc1cccnc1 (stereo not given) | x | n | x | x | x | x
Cc1cccc(NS(=O)(=O)c2cnc[nH]2)c1 | n | n | n | n | 93 | n
O=c1c2ccccc2[nH]c(=S)n1Cc1cccnc1 | 56 | n | n | n | n | n
O=S(=O)(Nc1cc(Sc2cccc3cccnc23)c(O)c2ccccc12)c1ccc(F)cc1 | 78.1 | n | n | 50.9 | n | n
CC1(c2ccccc2)NC(=O)N(CC(=O)Nc2ccc(C(N)=O)cc2)C1=O (stereo not given) | x | n | n | n | x | x
O=C(Nc1ccc(-c2nc3ccccc3[nH]2)cc1)C1CCCO1 (stereo not given) | n | 77 | n | n | n | n
